± gives the standard deviation.
Experiments:
Test in all cases: peptide microarray binding signal (635 nm), min-max normalized on array (fraction of array maximum); higher = stronger binding
[1] = target: T1, HaloTag-ATRX ADD domain (163-292)
T1 chain: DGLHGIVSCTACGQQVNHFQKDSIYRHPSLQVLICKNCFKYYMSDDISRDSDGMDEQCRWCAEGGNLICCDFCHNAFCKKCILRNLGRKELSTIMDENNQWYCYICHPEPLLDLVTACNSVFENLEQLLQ
Method: (§1)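 Histone 13-mer peptides were synthesized as cellulose conjugates with a C-terminal 20-atom PEG linker and printed in triplicate on nitrocellulose. The sequence given is the unmodified backbone; PTMs (Kme1/2/3, Kac, Sph/Tph, Rme/Rme2a/Rme2s, Rcit) are listed in the label and the 'peptide modifications' condition. Slides were probed at 4 °C for 1 h with biotin-labelled (HQ)5-HaloTag reader fusions (ATRX-ADD, ING2-PHD) then streptavidin-Alexa647, or with rabbit histone antibodies then anti-rabbit Alexa647. The mean 635 nm signal of the triplicate spots was scaled 0-1 between the lowest and highest values on each array.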

[2] = target: HaloTag-ING2 PHD (mouse Ing2 200-280)
Method: as §1

[3] = target: anti-H3K4me3 antibody ab8580
Method: as §1

[4] = target: anti-H3K9me3 antibody ab8898
Method: as §1

[5] = peptide region: H2B 7-19, peptide modifications: H2BK11ac H2BK12ac H2BS14ph H2BK15ac H2BK16ac, binder concentration: 1:2,000 dilution
[6] = peptide region: H2B 7-19, peptide modifications: H2BK11ac H2BK12ac H2BS14ph H2BK15ac H2BK16ac, binder concentration: 1:10,000 dilution
[7] = peptide region: H2B 1-13, peptide modifications: H2BK5ac, binder concentration: 1:2,000 dilution
[8] = peptide region: H2B 1-13, peptide modifications: H2BK5ac, binder concentration: 1:10,000 dilution
[9] = peptide region: H2B 1-13, peptide modifications: H2BK5ac H2BS6ph, binder concentration: 1:2,000 dilution
[10] = peptide region: H2B 1-13, peptide modifications: H2BK5ac H2BS6ph, binder concentration: 1:10,000 dilution
[11] = peptide region: H2B 1-13, binder concentration: 1:2,000 dilution
[12] = peptide region: H2B 1-13, binder concentration: 1:10,000 dilution
[13] = peptide region: H2B 1-13, peptide modifications: H2BK5ac H2BK11ac, binder concentration: 1:2,000 dilution
[14] = peptide region: H2B 1-13, peptide modifications: H2BK5ac H2BK11ac, binder concentration: 1:10,000 dilution

APAPKKGSKKAVT [H2B 7-19 A P A P Kac Kac G Sph Kac Kac A V T] was tested, and the “peptide microarray binding signal” value ([1]; peptide region: H2B 7-19, peptide modifications: H2BK11ac H2BK12ac H2BS14ph H2BK15ac H2BK16ac, binder concentration: 50 nM) was 0.00254 ± 2.9e-05, the “peptide microarray binding signal” value ([1]; peptide region: H2B 7-19, peptide modifications: H2BK11ac H2BK12ac H2BS14ph H2BK15ac H2BK16ac, binder concentration: 500 nM) was 0.00495 ± 8.6e-05 and the “peptide microarray binding signal” value ([2]; peptide region: H2B 7-19, peptide modifications: H2BK11ac H2BK12ac H2BS14ph H2BK15ac H2BK16ac, binder concentration: 10 nM) was 0.00639 ± 0.00065. For the same binder, the “peptide microarray binding signal” value ([2]; peptide region: H2B 7-19, peptide modifications: H2BK11ac H2BK12ac H2BS14ph H2BK15ac H2BK16ac, binder concentration: 100 nM) was 0.00163 ± 1.7e-05, the “peptide microarray binding signal” value [3, 5] was 0.00523 ± 0.00045 and the “peptide microarray binding signal” value [3, 6] was 0.00126 ± 2.2e-05. The “peptide microarray binding signal” value [4, 5] was 0.000891 ± 6e-05 and the “peptide microarray binding signal” value [4, 6] was 0.00098 ± 1.7e-05.

In the case of PEPAKSAPAPKKG [H2B 1-13 P E P A Kac S A P A P K K G], the “peptide microarray binding signal” value ([1]; peptide region: H2B 1-13, peptide modifications: H2BK5ac, binder concentration: 50 nM) is reported as 0.005486 ± 3.9e-05, the “peptide microarray binding signal” value ([1]; peptide region: H2B 1-13, peptide modifications: H2BK5ac, binder concentration: 500 nM) is reported as 0.0105 ± 0.00072 and the “peptide microarray binding signal” value ([2]; peptide region: H2B 1-13, peptide modifications: H2BK5ac, binder concentration: 10 nM) is reported as 0.0119 ± 0.00078. The “peptide microarray binding signal” value ([2]; peptide region: H2B 1-13, peptide modifications: H2BK5ac, binder concentration: 100 nM) was 0.0115 ± 0.00093, the “peptide microarray binding signal” value [3, 7] was 0.00421 ± 0.0021 and the “peptide microarray binding signal” value [3, 8] was 0.00137 ± 4.9e-05. The “peptide microarray binding signal” value [4, 7] was 0.00192 ± 0.00022 and the “peptide microarray binding signal” value [4, 8] was 0.0019 ± 0.00011.

PEPAKSAPAPKKG [H2B 1-13 P E P A Kac Sph A P A P K K G] was tested, and the “peptide microarray binding signal” value ([1]; peptide region: H2B 1-13, peptide modifications: H2BK5ac H2BS6ph, binder concentration: 50 nM) was 0.00433 ± 0.00028, the “peptide microarray binding signal” value ([1]; peptide region: H2B 1-13, peptide modifications: H2BK5ac H2BS6ph, binder concentration: 500 nM) was 0.00467 ± 0.0018 and the “peptide microarray binding signal” value ([2]; peptide region: H2B 1-13, peptide modifications: H2BK5ac H2BS6ph, binder concentration: 10 nM) was 0.00442 ± 0.0003. For the same binder, the “peptide microarray binding signal” value ([2]; peptide region: H2B 1-13, peptide modifications: H2BK5ac H2BS6ph, binder concentration: 100 nM) was 0.00872 ± 0.0029, the “peptide microarray binding signal” value [3, 9] was 0.00217 ± 0.0016 and the “peptide microarray binding signal” value [3, 10] was 0.000628 ± 1.3e-05. For the same binder, the “peptide microarray binding signal” value [4, 9] was 0.000332 ± 2.6e-05 and the “peptide microarray binding signal” value [4, 10] was 0.000865 ± 2.4e-05.

With PEPAKSAPAPKKG [H2B 1-13 P E P A K S A P A P K K G] the “peptide microarray binding signal” value ([1]; peptide region: H2B 1-13, binder concentration: 50 nM) was 0.00715 ± 0.00022, the “peptide microarray binding signal” value ([1]; peptide region: H2B 1-13, binder concentration: 500 nM) was 0.00119 ± 0.0002 and the “peptide microarray binding signal” value ([2]; peptide region: H2B 1-13, binder concentration: 10 nM) was 0.00197 ± 0.00013. For the same binder, the “peptide microarray binding signal” value ([2]; peptide region: H2B 1-13, binder concentration: 100 nM) was 0.00149 ± 7.7e-05, the “peptide microarray binding signal” value [3, 11] was 9.44e-05 ± 1e-06 and the “peptide microarray binding signal” value [3, 12] was 0.000342 ± 7.5e-06. The “peptide microarray binding signal” value [4, 11] was 0.000257 ± 2.6e-05 and the “peptide microarray binding signal” value [4, 12] was 0.000807 ± 2.9e-05.

In the case of PEPAKSAPAPKKG [H2B 1-13 P E P A Kac S A P A P Kac K G], the “peptide microarray binding signal” value ([1]; peptide region: H2B 1-13, peptide modifications: H2BK5ac H2BK11ac, binder concentration: 50 nM) is reported as 0.00439 ± 0.00015, the “peptide microarray binding signal” value ([1]; peptide region: H2B 1-13, peptide modifications: H2BK5ac H2BK11ac, binder concentration: 500 nM) is reported as 0.00957 ± 0.00041 and the “peptide microarray binding signal” value ([2]; peptide region: H2B 1-13, peptide modifications: H2BK5ac H2BK11ac, binder concentration: 10 nM) is reported as 0.00853 ± 0.00038. The “peptide microarray binding signal” value ([2]; peptide region: H2B 1-13, peptide modifications: H2BK5ac H2BK11ac, binder concentration: 100 nM) was 0.0114 ± 0.0021, the “peptide microarray binding signal” value [3, 13] was 0.00251 ± 0.0019 and the “peptide microarray binding signal” value [3, 14] was 0.00108 ± 3.8e-05. The “peptide microarray binding signal” value [4, 13] was 0.00198 ± 0.00033 and the “peptide microarray binding signal” value [4, 14] was 0.00225 ± 0.0002.

Source: the supplement of paper PMC4022240
